Measured values: ChEMBL document CHEMBL4513216, “Probing the Open Global Health Chemical Diversity Library for Multistage-Active Starting Points for Next-Generation Antimalarials” (ACS Infect Dis, 2020)
Screen size: about 65,000 compounds; about 2,100 (3.2%) showed an effect of 50% or more. The median lay at about -52%. What follows is part of a selection rich in strong results, with near analogues and random picks from the rest.

Test system: Plasmodium falciparum
Assay: Screen against P. falciparum Asexual Blood Stage (ABS), at 5uM
Format: functional, Dd2
Settings: tested at 5 uM

Row | Structure (SMILES) | INHIBITION [%]
1 | Cn1nc(CN2CCCN(C3CCCC3)CC2)c2c(Cl)cccc21 | 68.9
2 | Cn1ccnc1C(=O)N1CCC2(CCCN2CC2CC2)CC1 | -104
3 | Cc1c[nH]c(CN2CCOC(c3ccc(Cl)cc3)C2)c(C)c1=O (configuration not stated) | -11.4
4 | Cc1cc(F)ccc1C(=O)N1C[C@@H]2COC[C@]2(CN(C)C)C1 | -31.2
5 | CCN(Cc1ccco1)C(=O)C1=NN(c2ccccc2)C(=O)CN1 | 60.6
6 | CCNC(=O)N(C)C1CCN(Cc2ncc(C)c(OC)c2C)CC1 | 69
7 | CCOC(=O)C1CCN(C(=O)CN2CCCC2c2cc(C)no2)CC1 (configuration not stated) | -126
8 | NC(=O)C(NC1CCN(CC2CCCCC2)CC1)c1ccccc1 (configuration not stated) | -75
9 | O=C(N[C@]12CC1CN(C(=O)c1ccco1)C2)c1ccco1 (some centres not stated) | 37.7
10 | NC1CCC(Nc2nccc(CCC(F)(F)F)n2)CC1 (configuration not stated) | 50.3
11 | CCOc1ncccc1CNC(=O)c1c(C)oc(C)c1C | 58.4
12 | Cc1nc(CN2CCCC(N(C)CC3CCCC3)C2)no1 (configuration not stated) | -42.4
13 | Cc1nn(CCO)c(C)c1CNC1CCCCc2ccccc21 (configuration not stated) | -4.05
14 | Cc1nc2sccn2c1CNC1(c2ccccc2F)CCCC1 | -5.97
15 | COc1c(CNCc2ccccc2CO)c(C)nn1C | -2.62
16 | COc1ccc(CNc2cnn(C)c(=O)c2Cl)cc1 | -21.1
17 | c1coc(COCc2ncn3c2CN(Cc2cccs2)CCC3)c1 | -87
18 | CNC(=O)C1Cn2ccnc2C2(CCN(Cc3nccs3)CC2)O1 (configuration not stated) | -118
19 | Cc1ccc(CN2CCN(C3CSCCSC3)CC2CCO)o1 (configuration not stated) | -73.5
20 | COc1cc(C(C)NCc2cscn2)ccc1SC(F)F (configuration not stated) | 52.5
21 | CCCc1nc2c(c(C)c(C)n2Cc2ccncc2)c(N)c1CC | 60.3
22 | CC(=O)N1[C@H](CN(C)C)C[C@@H]2CN(C(=O)c3ccno3)CC[C@@H]21 | 22.2
23 | Cc1cc(C(=O)N2CCCC(n3cncn3)C2)no1 (configuration not stated) | 66.7
24 | Cc1nccc(N[C@H]2CN(C(=O)CCN3CCCC3=O)C[C@@H]2C(C)C)n1 | -132

Row | Structure (SMILES) | INHIBITION [%]
25 | CN(C(=O)CSc1ncc[nH]1)C1CC1 | -11.8
26 | Cc1cnn(CC2CCCCN2C(=O)Cc2cn3ccsc3n2)c1 (configuration not stated) | -120
27 | Fc1cccc(N2C[C@H]3CCN(c4cccnc4)C[C@H]3C2)c1 | 13.9
28 | O=C(O)CC(NC(=O)c1ccccc1OC(F)F)c1cccs1 (configuration not stated) | -127
29 | CCNC(=O)CCC(=O)NC(Cc1ccccc1)c1sccc1C (configuration not stated) | -32.2
30 | COCC(=O)N1CCC2(CCCN(Cc3cc(OC)ccc3F)C2)C1 (configuration not stated) | -70
31 | Cc1nc(CNC(=O)c2ccc3c(c2)nc(N2CCOCC2)n3C)cs1 | -33.8
32 | c1ccc(Cn2cccn2)c(CN2CCCCC2CCn2ccnc2)c1 (configuration not stated) | 64.4
33 | COCC(=O)N1CCC(Oc2cccc(C)c2)CC1 | -127
34 | CCc1ccc(CN(C)C(=O)c2cnc3c(c2)nc(N)n3CC)nc1 | -20.9
35 | Cc1ccnc(NCCCN2CCc3ccccc32)n1 | 19.8
36 | O=C(NCCCn1ccnc1)N1CCCC1c1ccncc1 (configuration not stated) | -65.7
37 | CC(C)(CO)NCc1nn(Cc2ccccc2)nc1-c1ccccc1 | 14.1
38 | O=C(c1ccco1)N1CCC12CCN(c1ncc(F)cn1)CC2 | -79.7
39 | Cn1nc(CNC(=O)c2ccc3nsnc3c2)c2c1CCOC2 | -37.5
40 | COc1ccc(CN2CCCn3cnc(COC(C)C)c3C2)cc1 | -12.6
41 | Cn1cc(CNC2CCC(O)CC2)c(-c2cc3ccccc3o2)n1 (configuration not stated) | -29
42 | COc1cc2c(cc1CN1CCCCC1CN1CCOCC1)CCC2 (configuration not stated) | 65.9
43 | CN1CC[C@@H]2[C@@H]1CCN2Cc1ccc2c(c1)OCO2 | 43
44 | CCOc1c(Cl)cccc1NCc1cc(C)on1 | -51.8
45 | O=C1COC2(CCN(Cc3ccoc3)CC2)CN1c1ccsc1 | -66
46 | Cc1ccc2c(c1)CN(C(=O)C1CCCCC1)C(CN(C)C)CO2 (configuration not stated) | 66
47 | CCn1ccnc1C1CCCN(c2nccc3ccccc23)C1 (configuration not stated) | 30.8
48 | CC(C)Cc1ncc2c(n1)CN(c1nc3ccccc3cc1CO)C2 | -50

Row | Structure (SMILES) | INHIBITION [%]
49 | O=C(N[C@H]1CN(c2nc(CO)cs2)C[C@@H]1C1CC1)C1CCCCC1 | -26.4
50 | Cc1cnn(CC2CCN(CC(O)c3ccc(F)cc3)CC2)c1 (configuration not stated) | 29.3
51 | CC(=O)N1CCCC(c2ccc(Cc3ccccc3)cn2)C1 (configuration not stated) | 60.4
52 | c1cc(CN2Cc3nccn3CC(Cn3cncn3)C2)ccn1 (configuration not stated) | -4.38
53 | Cc1ccc(N[C@@H]2CN(Cc3cc(C)on3)C[C@@H]3CCCO[C@@H]32)nn1 | -84.9
54 | COc1ccc(-n2cc(CCO)cn2)cc1C | -136
55 | COCCn1c(-c2cccc(OC)c2)cnc1NC(=O)NCCC(C)C | -63.4
56 | O=C1NCCN1C1CCN(Cc2coc(-c3ccc(F)cc3)n2)CC1 | -71.8
57 | COc1c(CNC2(c3noc(C)n3)CCC2)c(C)nn1C | -55.5
58 | Cc1ccc(C(C)NC(=O)CSCC(N)=O)cc1 (configuration not stated) | -54.8
59 | CCn1cc2c(n1)CN(Cc1ccc(F)cc1)CC2COCC1CC1 (configuration not stated) | -38.3
60 | Cc1cccc(-c2nc(N)nc3c2CN(C(=O)c2cc(C)n[nH]2)C3C)c1 (configuration not stated) | 32.2
61 | CC(C)N(C)Cc1cncc2c1CCN(C(=O)c1ccccc1F)C2 | -44.1
62 | CCN1CCO[C@@H]2CN(S(=O)(=O)c3cccs3)CC[C@@H]2C1 | 40.2
63 | Cc1nc(CN(C)C2CCN(CCC(=O)N3CCOCC3)C2)no1 (configuration not stated) | -30.8
64 | CN(C)CCN1CCN(Cc2cccc(C#N)c2)Cc2cccnc21 | 65.1
65 | c1nc(N2CCOCC2)ncc1-c1cncn1CCCN1CCCCC1 | -102
66 | CCc1ccc(C(=O)N2CC[C@H](Oc3cccnc3C)[C@@H](O)CC2)cc1 | -41
67 | Cn1ccnc1CN1CCCCC1c1nc(-c2ccccc2)no1 (configuration not stated) | -149
68 | FC(F)c1nnc2ccc(N3CCC4(CCCCC4)C3)nn12 | 61.4
69 | Cc1cnn(CC(C)NCc2ccc(-n3cccn3)cc2)c1 (configuration not stated) | -72.7
70 | CCCNC(=O)c1cccc(CNCc2csc(C(C)C)n2)c1 | -48.2
71 | CC(C)N(C)Cc1cnc2n1CCN(C(=O)Cc1ccsc1)C2 | -45.1
72 | CCc1ccc(S(=O)(=O)N2CCN(CCn3ccnc3)CC2)cc1 | -45.4
